# In PubChem BioAssay:
# Values without a mark were called inactive. For part of these data: Measured potencies and affinities stand elsewhere. The source made the active and inactive calls. Unless noted, how the calls were made is not given here.
# Key:
# [1] = antimalarial activity against Dd2 strain (AID 2302;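 active means growth inhibition above 50% at the single 2 µM test dose, taken to imply half-maximal potency below 2 µM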;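 further: 0% = DMSO untreated growth and 100% = chloroquine plus artemisinin killed control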); conditions: P. falciparum Dd2 in RBCs, LDH growth readout, 72 h; at 2 µM; hits give high values
# [2] = HepG2 cytotoxicity, primary screen, cytotoxicity control for P. falciparum antimalarial project, cell-based, ATP luminescence (AID 2303;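 active means inhibition above 50%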;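 further: 0% = DMSO wells and 100% = digitonin-killed cells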); conditions: HepG2 viability, 24-48 h, at 10 µM, hits give high values
# [3] = molecular target: L-lactate dehydrogenase (Plasmodium falciparum (isolate CDC / Honduras)) (UniProt Q27743); assay: PfLDH activity inhibition – cell lysate, 3D7 strain, counter-screen for P. falciparum growth inhibition project (AID 2304);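 further: 0% = vehicle and 100% = reference inhibitor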; conditions: P. falciparum 3D7 crude extract, LDH APAD/NBT absorbance; at 2 µM; hits give high values
# [4] = inhibition of 3D7 malaria parasite growth – strain 3D7 (AID 2306);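 further: 0% = DMSO wells and 100% = chloroquine plus artemisinin control wells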; conditions: P. falciparum 3D7 erythrocytic growth, LDH absorbance, 72 h; at 2 µM; hits give high values
# [5] = molecular target: Calcium-dependent protein kinase 1 (Plasmodium falciparum (isolate 3D7)) (UniProt P62344); assay: PfCDPK1 kinase inhibitors, biochemical, TCAMS library (AID 1159585; cut-off not given, nearly all actives have IC50 up to about 0.98 µM;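 further: inhibitors leave more ATP so luminescence rises with inhibition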); conditions: recombinant PfCDPK1, Kinase-Glo ATP depletion luminescence
# [6] = molecular target: Plasmodium falciparum protein kinase 6 (PK6, PF3D7_1337100) (UniProt Q8IDW1); assay: PfPK6 kinase inhibitors, biochemical, TCAMS library (AID 1159586); conditions: recombinant PfPK6, Kinase-Glo ATP depletion luminescence
# [7] = molecular target: Protein kinase 7 (PK7), Plasmodium falciparum 3D7 (PF3D7_0213400) (UniProt Q7YTF7); assay: inhibition of Plasmodium PK7 catalytic activity – biochemical, TCAMS antimalarial set, Kinase-Glo luminescence (AID 1159587); conditions: recombinant PfPK7, Kinase-Glo ATP depletion luminescence
# [8] = molecular target: Calcium-dependent protein kinase 4 (Plasmodium falciparum (isolate 3D7)) (UniProt Q8IBS5); assay: PfCDPK4 kinase inhibitors, biochemical, TCAMS library (AID 1159588; cut-off not given, nearly all actives have IC50 up to about 0.91 µM); conditions: recombinant PfCDPK4, Kinase-Glo ATP depletion luminescence
# Chain of Calcium-dependent protein kinase 4 (Plasmodium falciparum (isolate 3D7)) (Q8IBS5 whole entry, looked up): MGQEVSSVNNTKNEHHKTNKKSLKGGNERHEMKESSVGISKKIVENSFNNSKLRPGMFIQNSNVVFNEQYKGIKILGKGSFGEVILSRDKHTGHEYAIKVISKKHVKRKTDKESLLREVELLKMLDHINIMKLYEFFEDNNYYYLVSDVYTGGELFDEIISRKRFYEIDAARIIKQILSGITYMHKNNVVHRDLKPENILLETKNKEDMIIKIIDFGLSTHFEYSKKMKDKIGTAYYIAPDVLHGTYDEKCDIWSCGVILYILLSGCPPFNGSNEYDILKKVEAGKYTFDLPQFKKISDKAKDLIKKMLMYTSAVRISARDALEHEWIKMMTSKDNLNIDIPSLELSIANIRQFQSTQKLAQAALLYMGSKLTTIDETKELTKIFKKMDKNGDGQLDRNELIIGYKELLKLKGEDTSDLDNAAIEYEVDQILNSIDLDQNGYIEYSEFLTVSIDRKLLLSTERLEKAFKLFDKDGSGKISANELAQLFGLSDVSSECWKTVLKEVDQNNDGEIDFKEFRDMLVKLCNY
# Chain of Protein kinase 7 (PK7), Plasmodium falciparum 3D7 (PF3D7_0213400) (Q7YTF7 1-343): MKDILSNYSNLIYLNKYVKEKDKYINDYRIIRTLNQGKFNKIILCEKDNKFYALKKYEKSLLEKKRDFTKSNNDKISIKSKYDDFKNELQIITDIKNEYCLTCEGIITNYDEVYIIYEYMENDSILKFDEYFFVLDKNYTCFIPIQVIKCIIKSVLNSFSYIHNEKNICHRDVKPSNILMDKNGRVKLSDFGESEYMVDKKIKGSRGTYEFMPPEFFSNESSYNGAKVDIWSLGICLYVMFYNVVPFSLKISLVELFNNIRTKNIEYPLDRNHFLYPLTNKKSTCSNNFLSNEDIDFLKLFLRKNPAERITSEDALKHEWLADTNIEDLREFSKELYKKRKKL
# Chain of Plasmodium falciparum protein kinase 6 (PK6, PF3D7_1337100) (Q8IDW1 1-305): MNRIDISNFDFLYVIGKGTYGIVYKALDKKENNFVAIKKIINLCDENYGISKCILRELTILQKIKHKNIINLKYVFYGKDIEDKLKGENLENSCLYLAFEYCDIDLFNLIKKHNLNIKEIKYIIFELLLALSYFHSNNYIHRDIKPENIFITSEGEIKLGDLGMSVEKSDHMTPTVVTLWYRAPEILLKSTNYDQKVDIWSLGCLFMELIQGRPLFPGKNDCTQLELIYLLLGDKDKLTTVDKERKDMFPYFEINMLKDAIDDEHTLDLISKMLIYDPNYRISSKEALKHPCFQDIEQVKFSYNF
# Chain of L-lactate dehydrogenase (Plasmodium falciparum (isolate CDC / Honduras)) (Q27743 whole entry, looked up): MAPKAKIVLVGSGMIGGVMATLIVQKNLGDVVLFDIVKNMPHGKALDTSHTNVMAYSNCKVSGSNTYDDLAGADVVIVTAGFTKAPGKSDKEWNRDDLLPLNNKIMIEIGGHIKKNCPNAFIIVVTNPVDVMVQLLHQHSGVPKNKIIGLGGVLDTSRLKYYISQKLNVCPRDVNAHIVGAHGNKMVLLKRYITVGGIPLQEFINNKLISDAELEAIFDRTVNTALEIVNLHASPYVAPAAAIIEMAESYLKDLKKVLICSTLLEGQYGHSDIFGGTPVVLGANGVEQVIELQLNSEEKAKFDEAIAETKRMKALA
# Chain of Calcium-dependent protein kinase 1 (Plasmodium falciparum (isolate 3D7)) (P62344 whole entry, looked up): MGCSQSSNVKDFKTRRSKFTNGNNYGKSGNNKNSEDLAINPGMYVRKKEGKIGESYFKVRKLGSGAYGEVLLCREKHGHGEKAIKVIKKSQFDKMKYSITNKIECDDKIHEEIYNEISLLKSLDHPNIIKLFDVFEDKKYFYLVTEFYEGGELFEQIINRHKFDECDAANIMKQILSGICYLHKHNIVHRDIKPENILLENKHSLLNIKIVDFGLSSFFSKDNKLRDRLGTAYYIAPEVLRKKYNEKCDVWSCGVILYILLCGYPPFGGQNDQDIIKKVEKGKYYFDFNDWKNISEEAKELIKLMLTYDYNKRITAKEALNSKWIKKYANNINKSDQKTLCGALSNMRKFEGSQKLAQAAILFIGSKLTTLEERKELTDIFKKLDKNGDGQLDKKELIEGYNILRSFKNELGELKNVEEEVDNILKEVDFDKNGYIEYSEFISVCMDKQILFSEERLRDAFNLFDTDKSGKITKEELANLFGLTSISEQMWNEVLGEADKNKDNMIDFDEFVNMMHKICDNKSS
Structure (SMILES),growth inhibition [1],inhibition [2],inhibition [3],growth inhibition [4],outcome [5],outcome [6],outcome [7],outcome [8]
Cc1[nH]c(C)c(-c2ccc(OCCn3cnc(Cl)c3Cl)cc2)c(=O)c1Br,35%,2%,2%,95% (active),inactive,inactive,inactive,inactive
O=C(/C=C/c1ccc(Cl)c(Cl)c1)NCCCCCN1CCC(c2[nH]nc(-c3ccccc3)c2Br)CC1,23%,100% (active),1%,95% (active),inactive,inactive,inactive,inactive
Cc1ccc2nc(NC#N)[nH]c2c1,-3%,7%,2%,96% (active),inactive,inactive,inactive,inactive
COc1ccc(NC(=O)[C@H](CC(C)C)Nc2cc(C)nc(NCCc3ccc(F)cc3)n2)cc1,79% (active),1%,-3%,100% (active),inactive,inactive,inactive,inactive
O=C(Nc1ccc(Cl)cc1)c1ccc(CN2CCCN(Cc3cccc(Cl)c3)CC2)cc1,15%,53% (active),1%,96% (active),inactive,inactive,inactive,inactive
C=CCOc1ccc(C2C(C(=O)OC)=C(C)NC3=C2C(=O)c2ccccc23)cc1OC (configuration not stated),65% (active),-4%,-8%,82% (active),inactive,inactive,inactive,inactive
CN(c1ccc2c(c1)nc(Nc1cc(C(C)(C)C)on1)n2C)c1ccnc(Nc2ccc(CS(C)(=O)=O)cc2)n1,13%,77% (active),-6%,89% (active),inactive,inactive,inactive,inactive
COc1cccc2cc(C(=O)N[C@@H](CC(C)C)C(=O)N[C@H](/C=N/N(C)C(=O)OC(C)(C)C)Cc3ccccc3)oc12,89% (active),5%,-3%,99% (active),inactive,inactive,inactive,inactive
CN(C)C(=O)c1cccc(COc2ccc(N3C(N)=NC(N)=NC3(C)C)cc2Cl)c1,–,–,1%,–,inactive,inactive,inactive,inactive
Cc1cc(-c2cc3nc4c(c(=O)n3[nH]2)CCCC4)c(C)o1,82% (active),4%,-4%,94% (active),inactive,inactive,inactive,inactive
COc1ccc(OC)c2c1C[C@@H]1NC[C@H]2c2c(OC)ccc(OC)c21,3%,2%,1%,99% (active),inactive,inactive,inactive,inactive
COCC(=O)N(Cc1ccccc1-c1cccc(CNCc2ccc3c(c2)OCO3)c1)C1CCN(Cc2ccccc2)CC1,72% (active),33%,-1%,94% (active),inactive,inactive,inactive,inactive
COCCN1CCN(Cc2ccc(-c3ccc(-c4nc5c(C)cccc5[nH]4)s3)cc2)CC1,52% (active),32%,-2%,95% (active),inactive,inactive,inactive,inactive
c1ccc2cc3c(Nc4ccc(N5CCCCC5)cc4)ccnc3cc2c1,36%,21%,-4%,100% (active),inactive,inactive,inactive,inactive
Oc1ccc(CCCNc2nc(NCc3ccccc3-c3ccccc3)nc(N3CCNCC3)n2)cc1,48%,39%,5%,94% (active),inactive,inactive,inactive,inactive
O=C(NCc1ccc(C(=O)NC2CCCCC2)cc1)c1ccc(O)c(-c2ccc(Cl)c(Cl)c2)c1,-4%,5%,-6%,93% (active),inactive,inactive,inactive,inactive
CN(CCc1ccccc1)c1ncc(-c2cccc(CNCCC3CCCN3C)c2)cn1 (configuration not stated),98% (active),99% (active),-1%,92% (active),inactive,inactive,inactive,inactive
CN1CCCC1CCNc1ncc2c(-c3ccc(NC(=O)Nc4cc(C(F)(F)F)ccc4F)cc3)nn(C)c2n1 (configuration not stated),72% (active),74% (active),0%,96% (active),inactive,inactive,inactive,inactive
NCCCNc1ccnc2cc(Cl)ccc12,25%,14%,0%,101% (active),inactive,inactive,inactive,inactive
O=C(/C=C/c1ccc(Cl)c(Cl)c1)NCCCCCN1CCC(NC(=O)Nc2cccc(Cl)c2Cl)CC1,35%,99% (active),-5%,104% (active),inactive,inactive,inactive,inactive
O=C(/C=C/c1ccc(C(F)(F)F)cc1)NCCCCCN1CCCN(C(=O)Nc2ccc(Cl)cc2)CC1,-1%,28%,-1%,99% (active),inactive,inactive,inactive,inactive
COc1cccc(C2CCN(CCN3CCC(NC(=O)c4ccc(-c5ccc(Cl)cc5)cc4)CC3)CC2)c1,42%,31%,-12%,93% (active),inactive,inactive,inactive,inactive
CC(C)CCN1CCCN(Cc2ccc(C(=O)Nc3ccc(Cl)cc3)cc2)CC1,15%,46%,4%,94% (active),inactive,inactive,inactive,inactive
COc1cccc(NC(=O)c2cc(Br)cc(N3CCN(c4ccncc4)CC3)c2)c1,79% (active),30%,0%,100% (active),inactive,inactive,inactive,inactive
CN(C)CCOc1ccc2[nH]c(-c3cccc(OCc4ccccc4)c3)nc2c1C#N,86% (active),48%,-5%,100% (active),inactive,inactive,inactive,inactive
CN1CCN(c2ccc(-c3cc(-c4cc(F)c(F)c(F)c4)cnc3N)cc2)CC1,12%,58% (active),-4%,88% (active),inactive,inactive,inactive,inactive
COc1ccc(CNC2CCN(C)CC2)cc1-c1ccc(S(=O)(=O)NCc2ccccc2)cc1,99% (active),56% (active),5%,100% (active),inactive,inactive,inactive,inactive
COc1cccc(-c2cc(C(=O)Nc3ccc4nc(-c5ccccc5)[nH]c4c3)[nH]n2)c1,65% (active),68% (active),2%,100% (active),inactive,inactive,inactive,inactive
CCCc1cc(Cc2cnc(N)nc2N)ccc1OCCCCCC(=O)O,-2%,3%,1%,97% (active),inactive,inactive,inactive,inactive
c1cc(CN2CCN(c3ccncc3)CC2)cc(-c2ccc(-c3nc4ccccc4[nH]3)s2)c1,100% (active),59% (active),-2%,102% (active),inactive,inactive,inactive,inactive
